Values joined by “and” are separate entries in the source; they are usually repeats but may differ in a detail not shown here. Equal values may be shown once. Results filed as inconclusive are left out. A number with no mark means an inactive call. Active and inactive are the calls of the source. Calls follow the shape of the dose curve; as a rule, active = well fitted activation curve with a large enough effect; inconclusive = small, poorly fitted or top-dose-only effect; inactive = no such curve, though single readings can be large or run the other way. Positions of bridges follow the written chain, without caps; N, C: chain ends. Non-standard residues stand in square brackets, D forms with d. Residues, ends and D or L forms follow the SMILES beside them. *: point of attachment. X1 = CCC(C)C(N)C1=NC(C(=O)*)CS1; dOrn = NCCC[C@@H](N)C(=O)O

Experimental findings from PubChem BioAssay (NCATS) are described below.
Potency is read from the fitted curve at half-maximal effect.

The target of the experiment is Cellular tumor antigen p53 (Homo sapiens) (UniProt P04637). The experiment in a line: Primary qHTS for small molecule compounds that upregulate eGFP-tagged delta133p53alpha (in N-terminal) cells. (AID 2060322). Also: nearly all actives have a fitted effect of over 75% in size.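 As to activation: series mostly up to about 56 µM; 0% = DMSO vehicle and 100% = reference activator.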 As to conditions: NCI-H358 eGFP-delta133p53alpha fluorescence, 24 h; activation: hits give high values. A digest of the protocol: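 NCI-H358 cells pre-induced 24 h with 10 ng/ml doxycycline for eGFP-delta133p53alpha, plated dox-free and exposed 24 h at 37C to titrated compounds. Fixed, Hoechst-stained; gated GFP peak intensity by laser scanning cytometry, normalized to DMSO (0%) and 57.5 uM 5-azacytidine (100%).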
Sequence of Cellular tumor antigen p53 (Homo sapiens) (P04637 whole entry, looked up): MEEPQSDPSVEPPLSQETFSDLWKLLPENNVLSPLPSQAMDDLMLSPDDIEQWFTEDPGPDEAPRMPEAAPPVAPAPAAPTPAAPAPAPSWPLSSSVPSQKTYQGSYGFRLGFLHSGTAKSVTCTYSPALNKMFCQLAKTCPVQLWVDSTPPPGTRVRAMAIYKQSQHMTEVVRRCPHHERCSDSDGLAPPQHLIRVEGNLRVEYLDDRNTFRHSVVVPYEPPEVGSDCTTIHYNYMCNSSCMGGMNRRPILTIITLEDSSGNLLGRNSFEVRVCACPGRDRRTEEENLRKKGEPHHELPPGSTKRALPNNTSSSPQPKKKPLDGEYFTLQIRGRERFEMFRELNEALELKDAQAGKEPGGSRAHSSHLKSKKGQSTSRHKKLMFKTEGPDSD
Regarding `Cc1nnc(-c2sc(NC(=O)[C@H](C(C)C)n3c(=O)[nH]c4ccccc4c3=O)nc2C)o1`, the activation was -7.64%.

In the case of `CN(C)C(=O)Nc1cc(-c2ccccc2)ccc1N(C)C`, the activation was -13.7%.

In the case of `CCCN(CCN1CCN(c2ccccc2OC)CC1)C1CCc2ncsc2C1` (stereo unspecified), the activation was -3.57%.

`CCC(C)C(N)C1=NC(C(=O)N[C@@H](CC(C)C)C(=O)N[C@H](CCC(=O)O)C(=O)N[C@H](C(=O)N[C@H]2CCCCNC(=O)[C@H](CC(N)=O)NC(=O)[C@@H](CC(=O)O)NC(=O)[C@H](Cc3cnc[nH]3)NC(=O)[C@@H](Cc3ccccc3)NC(=O)[C@H]([C@@H](C)CC)NC(=O)[C@@H](CCCN)NC2=O)[C@@H](C)CC)CS1` (stereo partly specified) (X1-L[dE]IK[dOrn]I[dF]H[dD]N; lactam 4-C): the activation is -3.34% and -0.955%.

On to `O=C1CC(c2ccc([N+](=O)[O-])cc2)=NN1c1ccccc1`, for which the activation is -8.93%.

Regarding `O=C(O)c1cnn(-c2nc3cc(OC(F)(F)F)c(Cl)cc3[nH]2)c1`, the activation was -9.67%.

With `CO/N=C(/C(=O)N[C@@H]1C(=O)N2C(C(=O)O)=C(Cn3ccc(=N)n3CCO)CS[C@H]12)c1csc(N)n1`, the activation was 2.39%.

As to `C=CC(=O)Nc1cccc(Nc2nc(Nc3ccc(Oc4ccnc(C(=O)NC)c4)cc3)ncc2F)c1`, the Potency was 4.26 µM (active).

As to `CC(=O)Nc1sc2c(c1-c1nc3ccccc3s1)CNC2`, the Potency was 26.9 µM (active).

`Oc1ccc(Nc2nc(-c3ccc(Cl)cc3)cs2)cc1`: the activation is 24.1%.

Consider `CC(=O)NC(C)c1cnc(-c2cnc(Oc3ccc(OC(C)C)cc3)s2)s1` (stereo unspecified), for which the activation is -20%.
